Measured values published in PubChem BioAssay AID2546 (National Center for Advancing Translational Sciences (NCATS), 2010).
Among all 310,000 compounds or so, about 11,000 (3.5%) were called active. Not shown: some 8% with an inconclusive outcome. The list comes from a sample in which actives are over-represented; it also holds similar structures and randomly drawn compounds. A number with no mark means an inactive call. Calls follow the shape of the dose curve; as a rule, active = well fitted inhibition curve with a large enough effect; inconclusive = small, poorly fitted or top-dose-only effect, or effect the other way; inactive = flat fitted curve, though single readings scatter.

Experiment: VP16 counterscreen qHTS for inhibitors of ROR gamma transcriptional activity;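 also: Gal4-VP16 expression switched on by copper sulfate through the metallothionein promoter; nearly all actives have a fitted effect of over 50% in size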
Conditions: Drosophila S2 Gal4-VP16 UAS-luciferase, luminescence, 20 h; series mostly up to 53.6 µM; activity, negative = inhibition: at the top concentration
% is scaled to controls: 0 for no effect and ±100 for the full control effect; potency is read from the fitted curve at half-maximal effect.

Compound	activity, negative = inhibition	Potency
CCCNC(=O)CCc1c(C)nc2c(c(C)nn2-c2ccc(C)cc2)c1C	-11.2%	–
Cn1c(-c2ccc(F)cc2)cnc1SCC(=O)NNC(=O)Cc1ccccc1	1.29%	–
CCOC(=O)[C@@H]1[C@H]2COc3cc(OC)ccc3[C@@H]2N2C(=O)N(c3cccc(C)c3)C(=O)[C@@]12C	-2.17%	–
O=C(NCc1ccccn1)c1cc(-c2ccccc2Cl)on1	13.9%	–
O=C(Nc1nc2ccc([N+](=O)[O-])cc2s1)c1ccncc1	-3.85%	–
Cc1ccc(CSCC2Nc3ccc(C(=O)N4CCN(c5ccc(F)cc5)CC4)cc3NC2=O)cc1 (stereo not drawn)	0.0449%	–
Cn1c(=O)c2c(SCC(=O)NCC3CCCO3)nc(CC(C)(C)C)nc2n(C)c1=O (stereo not drawn)	2.94%	–
CC(=O)c1c(C)oc2ccc(NS(=O)(=O)c3ccccc3)cc12	-22.8%	–
COc1cc(/C(=C/c2ccccc2)c2ccccc2)c2c(c1)oc1ccccc12	18.4%	–
CN(C(=O)c1ccccc1)c1nccnc1C#N	6.12%	–
CCN(CC)CCN(C(=O)c1ccc(S(=O)(=O)N2CCOCC2)cc1)c1nc2cc3c(cc2s1)OCCO3	-4.42%	–
O=c1onc(-c2c(F)cccc2F)n1-c1ccccc1Cl	3.94%	–
CC1(C)Cc2cccc(OCC(=O)NCc3ccccc3)c2O1	-10.3%	–
Cc1ccc(-c2cc(C(F)(F)F)n3ncc(C(=O)N4CCCCC4c4cccnc4)c3n2)cc1 (stereo not drawn)	-3.74%	–
CC1CN(C(=O)CCC(=O)NCCCN2CCC(Cc3ccccc3)CC2)c2cc(Cl)ccc2O1 (stereo not drawn)	-15.4%	–
CC(C)(C)SCCSC1=CC(=O)CC(c2ccccc2)C1 (stereo not drawn)	28.7%	–
Cc1cc2ccccc2n1CCC(=O)O	4.81%	–
CN(C)Cc1c(O)ccc2c(=O)c(-c3ccccc3Cl)coc12	-6.46%	–
O=C(NC(=S)Nc1ccc(NC(=O)c2cccs2)cc1)c1ccc([N+](=O)[O-])cc1	-16.7%	–
CCn1c(CC(=O)Nc2ccccc2C)nnc1SCC(=O)NC1=NCCS1	1.12%	–
CCCC(C)NC(=O)C1CCN(C(=O)C2CC(=O)N(c3ccc(C)cc3)C2)CC1 (stereo not drawn)	12.6%	–
COc1cccc(-c2cc(C(=O)N/N=C/c3ccc(OC)c(COC(C)=O)c3)c3ccccc3n2)c1	0.568%	–
Cc1ccc(C(=O)CSc2nnc(Cn3nnc4ccccc43)n2C)cc1	15.3%	–
CC1(C)Cc2c(sc(NC(=O)C(=O)N3CCOCC3)c2C#N)CO1	-0.0226%	–
Nc1nc(CC(=O)CSc2ccc(Cl)cc2)nc(Nc2ccc(F)cc2)n1	–	12.6 µM (active)
O=C(NCc1ccc2c(c1)OCO2)c1cc(F)c(F)cc1Cl	-6.45%	–
CCNc1ncc2ncc(=O)n(Cc3cccc(OC)c3)c2n1	–	11.2 µM (active)

Compound	activity, negative = inhibition	Potency
Cc1cccc(N=C2NN=C(c3c[nH]c4ccccc34)CS2)c1	–	7.94 µM (active)
CCOC(=O)N1CCC(N2Cc3cccc(C(=O)Nc4ccc(S(=O)(=O)N(CC)CC)cc4)c3C2=O)CC1	-6.58%	–
O=C(CNC(=O)C1COc2ccccc2O1)N/N=C/c1cc(Br)c(O)c(Br)c1 (stereo not drawn)	-0.0094%	–
CCn1ccnc1CN1CCCC(C(=O)c2ccc3c4c(cccc24)CC3)C1 (stereo not drawn)	–	4.47 µM (active)
Cc1ccc(Cn2ccc(NC(=O)c3cc(C(C)C)on3)n2)cc1	10%	–
Cc1ccc(N/C=C/C(=O)c2ccccc2)cc1C	-55.9%	–
Oc1ccc(Cl)cc1/C=N/c1nc2ccccc2[nH]1	-9.3%	–
Cc1occc1C(=O)Nc1nnc(C2CCCCC2)s1	1.48%	–
CN(c1ccc2nc3ccccc3c(=O)n2n1)C1CCCCC1	–	1.12 µM (active)
COc1ccc(-c2nn(-c3ccccc3)cc2/C=N/Nc2ccccn2)cc1OC	–	8.91 µM (active)
Cc1csc(-c2coc3cc(O[C@@H]4O[C@H](CO)[C@@H](O)[C@@H](O)[C@H]4O)ccc3c2=O)n1	–	15.8 µM (active)
COC(=O)c1cccc(C(=O)N2CCC(CCC(=O)NCc3ccc(F)cc3)CC2)c1	-1.98%	–
CC(=O)NCC(=O)N1CCC(n2nccc2NC(=O)CCCc2ccccc2)CC1	29%	–
Cc1ccc(NC(=S)NCCc2ccc(Cl)cc2)c(C)c1	–	3.16 µM (active)
COc1ccc(C(=O)NC2CC2)cc1OC1CCN(Cc2ccc(SC)cc2)CC1	-3.04%	–
S=c1[nH]nc(-c2cc(-c3ccccc3)n[nH]2)n1/N=C/c1c2ccccc2cc2ccccc12	–	6.31 µM (active)
Cc1cc(SCC(=O)c2ccccc2)nc(SCC(=O)c2ccccc2)n1	-16.5%	–
CCOc1ccccc1NC(=O)C12CC3CC(C1)CC(c1ccc(C)cc1)(C3)C2	-12.1%	–
CC1=C(C(N)=O)C(c2ccc(F)cc2)n2nc(CCCO)nc2N1 (stereo not drawn)	7.17%	–
CC1=C(C(N)=O)C(c2ccc(Br)cc2)n2ncnc2N1 (stereo not drawn)	12.9%	–
Cc1ccsc1/C=N/Nc1ccc(Cl)nn1	1.26%	–
COC(=O)C1=CN(c2ccc(F)c(F)c2)C=C(C(=O)OC)C1c1ccc([N+](=O)[O-])cc1	-3.79%	–
COc1cccc(CCNC(=O)c2cccc(NC(=O)C3=C(C)OCCS3)c2)c1	-17.2%	–
O=[N+]([O-])c1ccccc1/C=N/n1c(COc2ccccc2)n[nH]c1=S	4.97%	–
COc1ccc(/C=N/NC(=O)c2ccc3c(c2)OCCO3)c(OC)c1	0.751%	–
O=C(Cc1csc(Nc2nc(=S)[nH]c3ccccc23)n1)NCCCN1CCN(c2cccc(Cl)c2)CC1	–	7.08 µM (active)
